USP8 inh: human USP8 deubiquitinase inhibition | 47,000 compounds, 4.2% hits | P40818 | inhibition, % at 20 µM | purified USP8, Ub-rhodamine cleavage fluorescence, 30 min | AID 1645853
USP7 block: blocks human USP7 ubiquitin-rhodamine cleavage; purified USP7, Ub-rhodamine cleavage fluorescence; 47,000 compounds, 0.3% hits; inhibition, % at 20 µM; Q93009; AID 1645854
UCHL1 block: inhibitors of human UCHL1 deubiquitinase; P09936; purified UCHL1, Ub-rhodamine cleavage fluorescence; inhibition, % at 20 µM; 47,000 compounds, 0.2% hits; AID 1645859
USP10 block: blocks human USP10 ubiquitin-rhodamine cleavage; Q14694; purified USP10, Ub-rhodamine fluorescence, 60 min; inhibition, % at 20 µM; 47,000 compounds, 1.1% hits; AID 1645856
* marks the source's active call; other numbers are inactive results; x = not tested or not shown. Rows were chosen to be rich in hits. Some 4.6% of all compounds tested hit in one or more screens of this group. No stated cut-off is given here; in the data, active means inhibition above about 30%; inactive means the rest.

SMILES | USP8 inh | USP7 block | UCHL1 block | USP10 block
CCOc1ccccc1N(C(=O)c1ccc2c(c1)OCCO2)C(C(=O)NC1CCCCC1)c1ccc(O)cc1 (stereo not given) | -7 | 1 | 1 | 1
COc1ccc(Oc2nc(F)c(Cl)c3c2N(CC2CCCO2)CCS3(=O)=O)cc1 (stereo not given) | 69* | -25 | 6 | 5
CSc1nc2ncn(CC(=O)Nc3ccc(Br)cc3)c(=O)c2s1 | 82* | 16 | -3 | 6
CN1CCc2c(sc3c2c(NCc2cccnc2)nc2nnnn23)C1 | 39* | -13 | -23 | -3
COc1ccc(C2/C(=C(\O)c3ccccc3)C(=O)C(=O)N2c2cccc(C(F)(F)F)c2)cc1 (stereo not given) | -87 | 4 | -5 | 30*
O=C(/C=C1\NCCc2cc3c(cc21)OCCCO3)c1ccc(OC(F)(F)F)cc1 | 53* | -14 | -7 | -5
Cc1ccc(C2/C(=C(\O)c3ccc(F)cc3)C(=O)C(=O)N2c2nc3ccc(F)cc3s2)cc1 (stereo not given) | -13 | 2 | -1 | 28
COc1ccc(CNC(=O)CCc2c(C)c3c(C)nn(-c4ccccc4)c3n(C)c2=O)cc1 | -46 | 0 | 0 | 0
O=C(CSc1ccc2nnc(-c3ccncc3)n2n1)Nc1cccc(C(F)(F)F)c1 | 90* | -15 | -9 | -3
O=C(c1ccc(Cl)cc1)[C@@H]1[C@H](C(=O)OC(c2ccccc2)c2ccccc2)N2c3ccccc3C=CC2[C@@]12C(=O)Nc1ccccc12 (stereo not given in full) | 52* | -15 | -15 | -4
O=C(Cn1cc(S(=O)(=O)Cc2ccc(F)cc2)c2ccccc21)N1CCCCCC1 | -2 | -81 | 0 | 0
O=c1c(S(=O)(=O)c2cc(F)cc(F)c2)c[nH]c2cc(Cl)ccc12 | 80* | 26 | 8 | 22
Cc1ccc(Cn2c(=O)n(CCC(=O)NCCc3ccccc3)c(=O)c3ccccc32)cc1 | 34* | 10 | 3 | 15
COc1ccc(Cn2nnc(C(=O)NC3CCCCC3)c2-n2cccc2)cc1 | 49* | -7 | 19 | 3
O=C(c1cc(S(=O)(=O)Nc2ccc(Cl)cc2)ccc1Cl)N1CCCc2ccccc21 | -24 | -20 | 5 | 36*
NS(=O)(=O)c1ccc(CCNC(=O)COC(=O)c2cc(-c3ccc(Cl)cc3)nc3ccccc23)cc1 | 66* | 6 | 5 | -4
O=C(Cn1cc(C(=O)C(F)(F)F)c2ccccc21)N1CCc2ccccc21 | 68* | 10 | 2 | 16
N#Cc1c(-c2ccc(Cl)cc2)cc(-c2cccc(Br)c2)[nH]c1=O | 52* | -123 | 8 | 8
O=C(CSc1nc2ccncc2[nH]1)Nc1ccc(Br)cc1F | 35* | 0 | 0 | 9
CSc1nc2ncn(CC(=O)Nc3cc(C)cc(C)c3)c(=O)c2s1 | -16 | 2 | -5 | -4
CC1(C)CCCC2=C1CC(C)(C)C(N(C(=O)/C=C/C(=O)O)c1ccccc1)C2 (stereo not given) | 59* | 1 | 0 | 34*
O=C(NCc1cccs1)C(NS(=O)(=O)c1cccc2nsnc12)c1ccccc1 (stereo not given) | -81 | -2 | -2 | 2
Cc1ccc(-c2c3c4n(c(-c5ccc(Cl)cc5)cn4c2C(=O)Nc2ccccc2Cl)CCCC3)cc1 | 43* | -6 | 4 | -3
Cc1ccc(C(=O)Nc2nccnc2C(=O)NC(C)c2ccccc2)cc1 (stereo not given) | -5 | 1 | 2 | 0
Cc1ncc(CO)c2c1Oc1nc(-c3cccc(Cl)c3)nc(SCC(=O)N3CCCCC3)c1C2 | 50* | 39* | 15 | 37*
SMILES | USP8 inh | USP7 block | UCHL1 block | USP10 block
Cc1cc(Nc2ccc(C)c(F)c2)c2ccccc2n1 | 9 | 3 | 5 | 0
O=C(O)c1ccc(NCc2nc3ccccc3n2Cc2ccccc2F)cc1 | 23 | -8 | -2 | 7
O=C(NCC(=O)N1CCC2(CC1)NCCc1[nH]cnc12)c1ccc(-c2ccccc2)cc1 | 49* | 0 | 0 | -2
COc1ccc(CNC(=O)c2nnc(C(=O)Nc3ccc(F)cc3)s2)cc1 | 21 | 9 | 2 | 17
CCc1ccccc1NC(=O)N1CCCC(CN2CCc3ccccc3C2)C1 (stereo not given) | 11 | 0 | -1 | -1
CC1(C(=O)NCc2ccc(F)cc2)Cn2nc(-c3ccco3)cc2C(=O)N1c1ccc2c(c1)OCCO2 (stereo not given) | 61* | -9 | 7 | 12
O=C(CNC(=O)c1ccc2nc(-n3cccc3)sc2c1)NCc1ccco1 | 76* | 7 | 2 | -5
CC(=O)Nc1cc(-c2cccc(CO)c2)cn2c(-c3ccc(S(C)(=O)=O)cc3)cnc12 | -22 | -5 | -4 | -4
NS(=O)(=O)c1cccc(NC(=O)COc2ccc3c(c2)CCC3)c1 | 2 | -25 | 1 | -2
COC(=O)C1Cc2ccccc2CN1Cc1c(O)ccc2ccccc12 (stereo not given) | 11 | 1 | 0 | 2
O=C(c1[nH]nc2c1COc1ccccc1-2)N1CCN(c2ccccn2)CC1 | 50* | 10 | 4 | 27
CN1C(=O)COc2cc(-c3noc(C(=O)NCc4ccc(F)cc4)n3)ccc21 | 41* | 9 | 4 | 55*
COc1ccc2[nH]cc(S(=O)(=O)c3ccc(C)c(F)c3)c(=O)c2c1 | 8 | 10 | 5 | 6
O=C(c1nc(-c2cn(-c3cccc(F)c3)nn2)no1)N1CCOCC1 | 4 | -8 | -1 | 1
C/C=C/C=C/[C@@H]1Cc2cc(O)cc(O)c2O1 | 74* | -76 | 61* | 33*
Cc1cc(C(=O)N2CCCCC2)c2c(=O)n(Cc3ccc4nonc4c3)c(=O)n(C)c2n1 | 43* | -22 | -2 | -4
O=C(O)c1ccccc1C(=O)Nc1ccc(SC(C(=O)Nc2cccc(Cl)c2)c2ccccc2)cc1 (stereo not given) | 26 | 1 | 5 | 52*
Cc1ccc(-n2c(N)c(C(=O)NCCc3ccccc3F)c3nc4ccccc4nc32)cc1 | 34* | -5 | 1 | -3
NC(=O)c1c[nH]n2c(=O)cc(C3CC(=O)N(c4cccc(F)c4)C3)nc12 (stereo not given) | -130 | 2 | -1 | -4
O=C(O)Cn1cc(C(=O)C2CC2)c2ccccc21 | 0 | 0 | -3 | -1
CC(C)n1c(N2CCCN(C(=O)c3cccnc3)CC2)cc(=O)n(C(C)C)c1=O | -35 | -8 | -12 | -11
COc1ccc2cc(C(=O)N3CCC(C(C)C(=O)NCc4cccc(F)c4)CC3)[nH]c2c1 (stereo not given) | 25 | 6 | 5 | 20
Cc1cc(Nc2ccc(C)c(Cl)c2)n2nc(-c3ccco3)nc2n1 | 35* | -4 | -17 | -5
Nc1nnc(-c2cc(-c3ccc4c(c3)OCO4)on2)o1 | 54* | 8 | 1 | 17
NC(=O)C1CCN(C(=O)c2ccc3c(=O)n(C4CCCCC4)c(SCc4ccc(Cl)cc4)nc3c2)CC1 | -1 | 4 | 5 | -2
O=c1cc(-c2cncc(-c3cc4ccccc4o3)c2)nc(-c2ccccc2)[nH]1 | 4 | 4 | -1 | 1
COc1ccccc1C1c2[nH]c3ccccc3c2C[C@H]2C(=O)N(CCCc3ccccc3)CC(=O)N12 (stereo not given in full) | -30 | -15 | -17 | -3

Assay outcomes from PubChem BioAssay.
